Assay results reported in ChEMBL document CHEMBL4513216, “Probing the Open Global Health Chemical Diversity Library for Multistage-Active Starting Points for Next-Generation Antimalarials” (ACS Infect Dis, 2020).
About 2,100 (3.2%) of roughly 65,000 compounds showed an effect of 50% or more. The median lay at about -52%. Only a selection was taken, and strong results are over-represented in it overall.

system: Plasmodium falciparum; assay: Screen against P. falciparum Asexual Blood Stage (ABS), at 5uM; format: functional, Dd2; conditions: tested at 5 uM

| Structure (SMILES) | INHIBITION |
| --- | --- |
| CC(C)N1CCOCC2(CCCN(C(=O)c3cncn3C)C2)C1 (stereo not drawn) | -78.3% |
| COc1cccc(CCC(=O)N2CCCCC2Cn2cccn2)c1 (stereo not drawn) | -136% |
| Cc1ccc(C(=O)N2Cc3ccccc3OC3(CCOCC3)C2)cn1 | -43.5% |
| CN(C(=O)Nc1ccncc1)C1CCN(c2ccccc2)C1=O (stereo not drawn) | 51% |
| COc1ccc(C(C)NCc2ccc(OC)c(OC)c2OC)cc1F (stereo not drawn) | 36% |
| O=C(CCc1ccsc1)N1CCCC(n2cncn2)C1 (stereo not drawn) | -152% |
| CCNCCOc1ccc(-c2cc(N)nc3[nH]ccc23)cc1 | 51.3% |
| COCCN1CCC(CNC(=O)C2(c3cccc(Cl)c3)CC2)C1 (stereo not drawn) | -0.48% |
| CNC(=O)Cc1ccccc1NC(=O)N[C@H]1c2ccccc2C[C@H]1O | -69.7% |
| O=C1CC(c2ccc(C(=O)O)cc2)c2c(sc3c2CCCC3)N1 (stereo not drawn) | -3.15% |
| Cn1ncc2c1CCCC2NCc1cccc2c1OCCCO2 (stereo not drawn) | -48.9% |
| O=C(NC1CCC1)[C@@H]1C[C@@H]2CCN(Cc3cccs3)C[C@@H]2O1 | -168% |
| O=C1CO[C@@H]2CN(CC3CC3)C[C@H]2N1Cc1cccc(F)c1 | -55% |
| COc1cc(NC(=O)N2CCCC2c2nncn2C)ccc1Br (stereo not drawn) | -53.7% |
| CCOC(=O)N1CCN(c2nc(CCN)nc3sc(C)c(C)c23)CC1 | 66.1% |
| COc1ccc(C(C)CCNC2CCN(c3ccccn3)CC2)cc1 (stereo not drawn) | 68.2% |
| c1cc(-c2cncnc2)cc(-c2ccn(CC3CCNC3)n2)c1 (stereo not drawn) | 13.9% |
| Cc1cc2[nH]c(CN3CCCCC3c3cccc(F)c3)cc(=O)n2n1 (stereo not drawn) | -64.9% |
| O=S(=O)(c1ccc(-c2cnco2)cc1)N1CCCC(O)(CO)CC1 (stereo not drawn) | -40.8% |
| Cn1cc([C@@H]2CN(S(=O)(=O)c3ccccc3F)C[C@H]2N)c2ccncc21 | 63.4% |
| OCC1CCC2(CC1)CN(Cc1ccsc1)Cc1ccccc1O2 (stereo not drawn) | -50.7% |
| CCS(=O)(=O)N1C[C@H](c2nc(C)no2)C[C@H]2OCC[C@H]21 | -101% |
| CC(C)CNC(=O)c1cccc(CN2CCc3c(ncn3C)C2)c1 | -103% |
| CCc1n[nH]c(C2CN(C(=O)c3ccnc(N(C)C)c3)CCO2)n1 (stereo not drawn) | -77.2% |
| COc1ccccc1NC(=O)CC(C)NCCc1sc(C)nc1C (stereo not drawn) | 22.2% |
| CN(C)C(=O)Cn1c2c(ccc1=O)CCN(Cc1cnn(C)c1)CC2 | -39.8% |
| Cc1noc(C)c1C(=O)N1CCCC(c2c(C)c(=O)nc3n2CCC3)C1 (stereo not drawn) | -105% |

| Structure (SMILES) | INHIBITION |
| --- | --- |
| CN(Cc1ccccc1-n1cccn1)c1nc(N)nc2c1CCNCC2 | -13.4% |
| CN(C)C(CNS(=O)(=O)c1cc(F)ccc1F)c1cccn1C (stereo not drawn) | 54.6% |
| O=C(C1CC1)N1C[C@H]2CCCN(S(=O)(=O)c3ccc4c(c3)CCC4)[C@H]2C1 | -49.4% |
| COCCNc1ccc(-c2noc([C@@H]3CCCN3)n2)cn1 | 39.8% |
| Cc1n[nH]cc1CNC1CCN(c2ccc(F)cc2)CC1 | -38.1% |
| Cn1cc(C(NCc2ccc(F)cc2)c2cccc(F)c2)cn1 (stereo not drawn) | 13.6% |
| Cn1ccnc1SCCNC1CCN(c2nc3ccccc3s2)CC1 | 59.7% |
| O=c1occ(CN2CCCCCC2)c(O)c1CN1CCCCCC1 | 55.5% |
| COc1ccc(CN(C)C(=O)CN2CC(n3cccn3)C2)cc1F | 26.7% |
| CCN(CC)c1ccc(NS(=O)(=O)c2cncc(F)c2)cn1 | -19.4% |
| COCCN(Cc1cnn(C)c1)C(=O)C1CCCN(C2CCOCC2)C1 (stereo not drawn) | -15.9% |
| CN(C)C(=O)COc1ccccc1CN1CCCC2(C1)CN(C)C(=O)O2 (stereo not drawn) | -37.9% |
| Cc1ccc([C@]2(O)CC[C@H]3CN(Cc4ccc(Cl)cc4Cl)C[C@H]32)nc1 | 66.6% |
| c1ccc(Cn2cccn2)c(CN2CCCCC2CCn2ccnc2)c1 (stereo not drawn) | 64.4% |
| Cc1nc(CN2CCCC(N(C)CCc3ccncc3)C2)no1 (stereo not drawn) | -138% |
| COCCCNc1ncc(-c2cccc(F)c2)c(-c2nccn2C)n1 | -138% |
| CC(C)Nc1ncnc2c1CCN(C(=O)CCc1ccccc1)CC2 | -74.7% |
| Cc1cc(NC(=O)NCC(O)c2ccc(F)cc2)n(C)n1 (stereo not drawn) | 18.3% |
| CC1CCN(S(=O)(=O)c2cccnc2)c2ccccc2S1 (stereo not drawn) | 55% |
| CCCC(=O)N1CC[C@@H]2[C@H](CC1)N(Cc1cccc(C)n1)CCS2(=O)=O | -82% |
| O=C1CC2(CCCCN2C(=O)Cc2ccccc2)CN1c1cccnc1 (stereo not drawn) | -37.3% |
| CNC(=O)c1nc(CN2CCOC(CCCC(C)C)C2)no1 (stereo not drawn) | -32% |
| COc1ccc(CN2CCCC(N3CCCC3)C2)cc1Cn1cncn1 (stereo not drawn) | -34.2% |
| CCOCCNc1nc(C2CCCC2)nc2c1cnn2C | -129% |
| O=C(c1ccncc1)N1CCC2(CC1)CCN(C(=O)c1cccnc1)C2 | -57.2% |
| CC(=O)Nc1ccc(OCc2noc(C(=O)N3CCCCCC3)n2)cc1 | -83.9% |
